High-throughput results (PubChem BioAssay)
Many of the other results were omitted from the sample, so hits are more common in it than they were.
miR-122 inh: activators of miR-122 sensor in Huh7 cells | AID 623901 | Huh7 psiCHECK-miR122 Renilla luciferase sensor, 48 h | activation, % at 12.5 µM | 340,000 compounds, 0.14% hits;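 active means mean activation of 30% or more, with every replicate also reaching 30%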;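 further: higher luciferase signal means stronger suppression of miR-122 activity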
A number is an active result; - = inactive.

SMILES	miR-122 inh
CO[C@H]1CN(C)C(=O)c2cc(NC(C)=O)ccc2OC[C@H](C)N(C(=O)c2ccccc2)C[C@@H]1C	-
C/C=C/c1cnc2c(c1)C(=O)N([C@H](C)CO)C[C@@H](C)[C@@H](CN(C)C(=O)Cc1cccnc1)O2	-
c1cnc(N2CCN(Cc3c[nH]c4ccccc34)CC2)nc1	37.6
C[C@@H]1CN([C@H](C)CO)C(=O)c2cc(-c3ccc(C(=O)N(C)C)cc3)cnc2O[C@H]1CN(C)Cc1ccc(C(=O)O)cc1	-
C[C@@H]1CN([C@@H](C)CO)S(=O)(=O)c2ccc(Br)cc2O[C@@H]1CN(C)S(C)(=O)=O	-
C/C=C/c1ccc2c(c1)O[C@H](CN(C)Cc1ccccc1)[C@@H](C)CN([C@@H](C)CO)S2(=O)=O	-
C=CCc1ccccc1OCC(O)CN1CCN(CCN2C(=O)c3cccc4cccc(c34)C2=O)CC1 (stereo not drawn)	46.5
Cc1ccccc1NC1=C/C(=N\S(=O)(=O)c2cccs2)c2ccccc2C1=O	60
C[C@@H]1CN([C@H](C)CO)S(=O)(=O)c2ccc(C3=CCCCC3)cc2O[C@H]1CN(C)S(C)(=O)=O	-
COc1ccc(NS(=O)(=O)c2cc(OC)ccc2OC)cc1	-
CO[C@H]1CN(C)C(=O)c2cc(NC(=O)Nc3ccccc3)ccc2OC[C@@H](C)NC[C@H]1C	-
CCCN(C)C[C@@H]1Oc2cc(C#Cc3ccccc3F)ccc2S(=O)(=O)N([C@@H](C)CO)C[C@H]1C	-
C[C@H]1CN([C@@H](C)CO)C(=O)c2cc(-c3cccc(F)c3)cnc2O[C@@H]1CN(C)C(=O)C1CCOCC1	-
COCC#Cc1cnc2c(c1)C(=O)N([C@@H](C)CO)C[C@H](C)[C@@H](CN(C)C(=O)Cc1ccccc1)O2	-
COc1ccc(CN(C)C[C@H]2Oc3c(NC(=O)NC4CCCCC4)cccc3C(=O)N([C@H](C)CO)C[C@@H]2C)cc1	-
C[C@@H]1CN([C@@H](C)CO)C(=O)c2cc(C#CCc3ccccc3)cnc2O[C@@H]1CN(C)Cc1cccc(C(=O)O)c1	-
CN1C(=O)c2cc(NC(=O)Cc3ccccc3)ccc2OC[C@@H]2O[C@@H](CC(=O)NCc3ccc(Cl)cc3)CC[C@@H]21	-
NC(Cc1ccc(C(F)(F)F)cc1)c1csc(Nc2nncc3ccccc23)n1 (stereo not drawn)	34
C[C@@H]1CN([C@@H](C)CO)S(=O)(=O)c2ccc(C#C[C@@H](C)O)cc2O[C@@H]1CN(C)Cc1cccnc1	-
COc1cccc(NS(=O)(=O)c2ccc(Br)s2)c1	-
CCCN1C[C@H](C)[C@H](OC)CN(C)C(=O)c2ccc(NC(=O)COC)cc2OC[C@H]1C	-
COc1cccc(NS(=O)(=O)c2c(C)cc(C)cc2C)c1	-
CO[C@@H]1CN(C)C(=O)c2cc(NC(=O)Cc3ccccc3)ccc2OC[C@@H](C)N(C)C[C@H]1C	-
COCC#Cc1cnc2c(c1)C(=O)N([C@@H](C)CO)C[C@@H](C)[C@@H](CN(C)Cc1ccccc1)O2	-
C[C@@H]1CN([C@H](C)CO)S(=O)(=O)c2ccc(C#C[C@@H](C)O)cc2O[C@@H]1CN(C)C(=O)Cc1ccccn1	-
SMILES	miR-122 inh
COc1ccc(C(C(=O)NC2CCCCC2)N(C(=O)CCl)c2cccc(Cl)c2)cc1 (stereo not drawn)	55
C[C@@H]1CN([C@@H](C)CO)C(=O)c2cc(C#CCc3ccccc3)cnc2O[C@H]1CN(C)C(=O)C1CCCCC1	-
C[C@H]1CN([C@@H](C)CO)S(=O)(=O)c2ccc(Br)cc2O[C@@H]1CN(C)C(=O)Nc1ccc2c(c1)OCO2	-
CCCNC(=O)Nc1ccc2c(c1)OC[C@@H](C)N(C)C[C@H](C)[C@H](OC)CN(C)C2=O	-
CN[C@H]1C[C@H]2c3[nH]c4ccc(-c5ccc(OC)cc5)cc4c3CCN2C(=O)[C@H]1[C@H](C)O	32
C[C@@H]1CN([C@@H](C)CO)C(=O)c2cc(C3=CCCCC3)cnc2O[C@@H]1CN(C)Cc1ccccc1C(=O)O	-
CN1C(=O)c2cc(NC(=O)c3cccc(F)c3)ccc2OC[C@H]2O[C@H](CC(=O)N3CCc4ccccc4C3)CC[C@H]21	37
Cc1nnc(NC(=O)CSc2nc(C(C)C)nc3sc(C)c(C)c23)s1	55
C[C@H](CO)N1C[C@H](C)[C@H](CN(C)CC2CCOCC2)Oc2cc(C#C[C@@H](C)O)ccc2S1(=O)=O	-
C[C@@H]1CN([C@@H](C)CO)S(=O)(=O)c2ccc(-c3ccc(C#N)cc3)cc2O[C@H]1CN(C)C(=O)C1CC1	-
C[C@@H]1CN([C@H](C)CO)C(=O)c2cc(C#CC3(O)CCCC3)cnc2O[C@@H]1CN(C)Cc1cncnc1	-
C[C@@H]1CN([C@H](C)CO)C(=O)c2cc(-c3cccc(F)c3)cnc2O[C@H]1CN(C)CC1CCCC1	-
Cc1noc(C)c1NC(=O)N(C)C[C@H]1Oc2ncc(C#CCC(C)C)cc2C(=O)N([C@@H](C)CO)C[C@H]1C	-
C[C@H](CO)N1C[C@H](C)[C@@H](CN(C)Cc2ccccn2)Oc2ncc(-c3ccc(F)cc3)cc2C1=O	-
COc1cccc(-c2cnc3c(c2)C(=O)N([C@@H](C)CO)C[C@@H](C)[C@H](CN(C)C(=O)CC2CC2)O3)c1	-
Cc1ccc(NC(=O)CN(C)C(=O)Cn2ncc(Cl)c(Cl)c2=O)cc1	70.6
C[C@H]1CN([C@@H](C)CO)S(=O)(=O)c2ccc(C3=CCCCC3)cc2O[C@H]1CN(C)C(=O)CC1CC1	-
CO[C@@H]1CN(C)C(=O)c2cc(NC(=O)c3ccc(F)cc3)ccc2OC[C@@H](C)N(C)C[C@H]1C	-
CO[C@@H]1CN(C)C(=O)c2cc(NC(=O)c3ccc(F)cc3)ccc2OC[C@H](C)N(C)C[C@@H]1C	-
C[C@@H]1CN([C@@H](C)CO)C(=O)c2cc(C#CC3CC3)cnc2O[C@H]1CN(C)Cc1ccncc1	-
O=C(NC1CCCC1)C(c1ccccc1)N(Cc1ccc2c(c1)OCO2)C(=O)Cc1cccs1 (stereo not drawn)	-
C[C@H](CO)N1C[C@H](C)[C@@H](CN(C)CC2CCOCC2)Oc2ncc(-c3ccc(C#N)cc3)cc2C1=O	-
C/C=C/c1cnc2c(c1)C(=O)N([C@@H](C)CO)C[C@@H](C)[C@@H](CN(C)C(=O)c1cccnc1)O2	-
CO[C@H]1CN(C)C(=O)c2cc(NC(=O)c3ccc(F)cc3)ccc2OC[C@@H](C)N(C)C[C@H]1C	-
OC(c1cc(C(F)(F)F)nc2c(Cl)cc(Cl)cc12)C1CCCCN1 (stereo not drawn)	41
SMILES	miR-122 inh
COc1ccccc1C#Cc1ccc2c(c1)O[C@H](CN(C)Cc1ccncc1)[C@@H](C)CN([C@@H](C)CO)S2(=O)=O	-
COc1cccc(-n2nnnc2S(C)(=O)=O)c1	48
C[C@@H]1CN([C@@H](C)CO)C(=O)c2cc(C#Cc3ccc(F)cc3)cnc2O[C@@H]1CN(C)CC1CCOCC1	-
Cc1ccc(-c2ccc3c(c2)O[C@@H](CN(C)C(=O)NC(C)C)[C@H](C)CN([C@H](C)CO)S3(=O)=O)cc1	-
CNC[C@H]1Oc2cc(-c3cccc(F)c3)ccc2S(=O)(=O)N([C@H](C)CO)C[C@@H]1C	-
COc1ccc(S(=O)(=O)Nc2cc(C)cc(C)n2)c2ccccc12	30.9
C[C@H](O)C#Cc1ccc2c(c1)O[C@@H](CN(C)Cc1cccnc1)[C@@H](C)CN([C@H](C)CO)S2(=O)=O	-
